From ChEMBL document CHEMBL3433997, “St. Jude Leishmania screening dataset” (2016)

Tests used:
Format in all cases: functional
[1] = biological target: Solute carrier family 2, facilitated glucose transporter member 1 (Homo sapiens) (UniProt P11166); assay: ST_JUDE_LEISH: Cytotoxicity at 2uM final concentration against transgenic Leishmania Mexicana promastigotes LmGLUT1 that are glucose transport deficient and complemented with the human glucose transporter GLUT1. Activity is measured by DNA content using SYBR green in vitro
Chain of Solute carrier family 2, facilitated glucose transporter member 1 (Homo sapiens) (P11166 whole entry): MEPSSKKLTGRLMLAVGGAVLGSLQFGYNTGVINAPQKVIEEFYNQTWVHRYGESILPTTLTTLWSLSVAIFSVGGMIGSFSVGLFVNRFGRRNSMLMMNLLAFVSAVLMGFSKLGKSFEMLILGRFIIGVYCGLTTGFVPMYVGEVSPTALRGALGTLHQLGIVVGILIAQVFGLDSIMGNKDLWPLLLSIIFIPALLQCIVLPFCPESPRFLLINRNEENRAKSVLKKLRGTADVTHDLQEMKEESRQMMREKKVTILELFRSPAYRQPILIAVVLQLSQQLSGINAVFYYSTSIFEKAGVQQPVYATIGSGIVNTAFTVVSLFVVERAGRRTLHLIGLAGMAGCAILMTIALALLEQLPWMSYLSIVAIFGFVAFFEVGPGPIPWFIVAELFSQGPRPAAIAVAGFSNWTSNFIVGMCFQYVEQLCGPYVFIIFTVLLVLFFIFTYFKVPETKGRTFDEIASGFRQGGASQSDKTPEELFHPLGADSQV

[2] = biological target: Hexose transporter 1 (Plasmodium falciparum) (UniProt O97467); assay: ST_JUDE_LEISH: Cytotoxicity at 2uM final concentration against transgenic Leishmania Mexicana promastigotes LmPfHT that are glucose transport deficient and complemented with the Plasmodium falciparum hexose transporter. Activity is measured by DNA content using SYBR green in vitro
[3] = biological target: Glucose transporter (Leishmania mexicana) (UniProt O61059); assay: ST_JUDE_LEISH: Cytotoxicity at 2uM final concentration against transgenic Leishmania Mexicana promastigotes LmGT2 that are glucose transport deficient and complemented with the L. Mexicana glucose transporter 2. Activity is measured by DNA content using SYBR green in vitro

SMILES	inhibition [1]	inhibition [2]	inhibition [3]
CCc1cccc(-n2c(=O)c3cccnc3n2CC(=O)NCc2ccccc2Cl)c1	9.08%	9.17%	4.33%
Fc1cccc(C=NNc2ccnc3cc(Cl)ccc23)c1	3.49%	4.64%	0.64%
CC(C)(C)c1cc(NC2CC2)nc(-c2ccccn2)n1	1.4%	3.18%	4.03%
CC(=O)N(C)/N=C/[C@H](CCc1ccccc1)NC(=O)[C@H](CC(C)C)NC(=O)c1cccc(OCCN2CCOCC2)c1	9.6%	9.59%	8.5%
Cc1cccc2nc(-c3ccc(-c4cccc(CNCCc5ccncc5)c4)cc3)[nH]c12	5.55%	3.23%	0.92%
COc1ccc(CC(=O)NC(CCN2CCC3(CCc4ccccc43)CC2)c2ccc(Cl)c(Cl)c2)cc1 (centres undefined)	0.25%	-0.66%	-0.93%
Cn1cnc(-c2ccc3c(c2)CCN(CCC2CCC(NC(=O)/C=C/c4ccc(F)cc4)CC2)CC3)c1 (centres undefined)	54.7%	70.5%	60.9%
CCOC(=O)C1=C(C)N=c2sc(=Cc3ccccc3O)c(=O)n2C1c1ccc(OC)c2ccccc12 (centres undefined)	-1.25%	-0.06%	-1.57%
CCOc1cc(C)ccc1NC1CCN(CCCCNC(=O)c2ccc(NC(=O)c3ccc(Cl)cc3)cc2)CC1	-0.53%	1.56%	1.89%
Cc1cccc2nc(-c3ccc(-c4cccc(CN5CCC(CCN6CCCCC6)CC5)c4)s3)[nH]c12	-0.21%	0.87%	-3.24%
O=[N+]([O-])c1ccc(Nc2nc(NCc3ccccc3)nc(N/N=C/c3ccccc3[N+](=O)[O-])n2)cc1	2.21%	-0.41%	0.43%
Cc1ccc2nc(C)cc(N/N=C/c3ccc([N+](=O)[O-])o3)c2c1	14.9%	12.8%	9.98%
CCN(CC)CCCN(C(=O)Nc1ccc(C#N)cc1)c1nc(-c2ccc(F)cc2)cs1	-0.54%	2.42%	-0.41%
COc1ccc(NC(=O)/C=C/c2ccc(Oc3ccccc3Cl)c([N+](=O)[O-])c2)cc1OCCN(C(C)C)C(C)C	-0.7%	-0.91%	-1.59%
Cc1cccc2c3c([nH]c12)C1(CCN(Cc2ccccc2)CC1)NC(C(=O)NCc1ccccc1)C3 (centres undefined)	0.05%	-0.76%	0.87%
CCCOc1ccc(CCNCCCCNCCc2ccc(OCCC)c3ccccc23)c2ccccc12	101%	99.1%	105%
Nc1nc(N)c2c(ccc3c2ccn3CC2CC2)n1	2.11%	6.17%	0.91%

SMILES	inhibition [1]	inhibition [2]	inhibition [3]
O=C(CCCCCNC(=O)c1ccc(O)c(-c2ccc(Cl)c(Cl)c2)c1)NCc1cccc(C(F)(F)F)c1	-1.4%	-1.74%	-4.05%
COc1ccc(O)cc1Cc1cnc2nc(N)nc(N)c2c1C	-0.06%	1.16%	0.83%
O=C(Nc1cccc(C(F)(F)F)c1)c1ccc(S(=O)(=O)NCC2CCCN2CC2CCCCC2)cc1 (centres undefined)	1.8%	3.93%	-0.18%
Cc1noc(-c2ccc(O)cc2O)c1-c1ccc2c(c1)OCCCO2	0.11%	0.09%	0.22%
CCOC(=O)c1ccc(NC(=O)Nc2cccc(-c3cccc(-c4nc5cccc(C)c5[nH]4)c3)c2)cc1	2.35%	3.22%	1.01%
COc1ccc(OCCON)cc1	7.35%	10.4%	8.87%
CC(=O)Nc1ccc(CN(Cc2ccc(F)cc2)Cc2ccc3c(c2)OCO3)cc1	2.71%	1.82%	3.2%
COc1cc2nc(NCc3ccc(S(N)(=O)=O)cc3)nc(Nc3ccc(Oc4ccccc4)cc3)c2cc1OC	4.15%	4.39%	3.67%
COc1cc(COc2c(C)nc(N)nc2N)cc(OC)c1OC	5.98%	4.54%	4.97%
Cc1cc(NCCC(=O)NCCOc2ccccc2)nc(NCc2ccccc2C)n1	3.15%	0.58%	0.45%
Cc1cnc(CN(Cc2ccc(-c3ccc(CNCCc4ccc(S(C)(=O)=O)cc4)cn3)cc2)C(=O)c2nn(-c3ccccc3)nc2C)cn1	5.03%	3.95%	4.81%
N=C(NCCCCC1CCCCC1)c1cccc(C(=N)NCCCCC2CCCCC2)n1	0.33%	0.98%	0.14%
Oc1ccc(CCNc2nc(NCc3cccc(OCc4cccc(F)c4)c3)nc(N3CCNCC3)n2)cc1	-1.28%	0.71%	1.08%
C/C=C/COc1ccc(-c2c(C)[nH]c(C)c(Cl)c2=O)cc1	4.66%	6.53%	4.16%
O=[N+]([O-])c1ccc(/C=N/O)nc1	88.1%	91.2%	84.6%
COc1ccc2nc(Nc3nc(-c4ccccn4)cs3)sc2c1	11.7%	16%	5.62%
